Data on 33 compounds can be found in ChEMBL document CHEMBL1961873, “Compounds: GSK PKIS; Assays: Nanosyn kinase panel” (2012).

Sequence of Mast/stem cell growth factor receptor Kit (Homo sapiens), P10721 [D816V] (P10721 whole entry D816V): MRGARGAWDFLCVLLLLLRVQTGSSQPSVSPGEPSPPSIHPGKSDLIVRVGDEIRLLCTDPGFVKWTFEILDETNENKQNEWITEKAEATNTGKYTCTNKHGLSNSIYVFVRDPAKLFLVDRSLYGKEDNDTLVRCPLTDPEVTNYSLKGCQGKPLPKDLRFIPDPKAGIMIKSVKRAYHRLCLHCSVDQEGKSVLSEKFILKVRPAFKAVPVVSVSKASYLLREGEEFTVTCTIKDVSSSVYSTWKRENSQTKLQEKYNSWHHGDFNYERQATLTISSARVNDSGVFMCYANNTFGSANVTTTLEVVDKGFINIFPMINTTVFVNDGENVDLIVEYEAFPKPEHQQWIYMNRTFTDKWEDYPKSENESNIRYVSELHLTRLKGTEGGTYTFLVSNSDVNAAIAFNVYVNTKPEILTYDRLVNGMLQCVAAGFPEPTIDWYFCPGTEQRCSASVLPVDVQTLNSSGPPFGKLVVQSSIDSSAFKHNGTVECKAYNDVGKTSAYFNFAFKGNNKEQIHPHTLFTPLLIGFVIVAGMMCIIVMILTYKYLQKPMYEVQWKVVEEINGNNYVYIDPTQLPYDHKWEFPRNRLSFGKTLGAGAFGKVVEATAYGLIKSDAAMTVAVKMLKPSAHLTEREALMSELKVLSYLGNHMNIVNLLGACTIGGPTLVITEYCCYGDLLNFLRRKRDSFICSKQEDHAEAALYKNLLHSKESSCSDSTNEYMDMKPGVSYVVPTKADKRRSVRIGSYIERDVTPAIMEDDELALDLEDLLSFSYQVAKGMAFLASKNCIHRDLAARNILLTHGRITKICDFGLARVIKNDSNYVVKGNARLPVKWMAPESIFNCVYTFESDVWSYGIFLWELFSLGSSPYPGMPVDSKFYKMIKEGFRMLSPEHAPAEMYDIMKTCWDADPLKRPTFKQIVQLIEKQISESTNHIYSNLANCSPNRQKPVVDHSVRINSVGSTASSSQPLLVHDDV

The subject of one test is Mast/stem cell growth factor receptor Kit (Homo sapiens), P10721 [D816V]. To be noted: at 0.1 µM.
A word on the inhibition: it is the change of the read-out against control, counted positive when it falls. `CCn1c(-c2nonc2N)nc2c(C#CC(C)(C)O)ncc(OC3CCNCC3)c21`: the inhibition was 4.97%.

Turning to `NS(=O)(=O)c1ccc(Nc2ncc(-c3ccccc3)o2)cc1`, the inhibition amounted to 0.49%.

In the case of `CCCN(CCS(C)(=O)=O)Cc1ccc(-c2ccc3ncnc(Nc4ccc(OCc5cccc(F)c5)c(Cl)c4)c3c2)o1`, the inhibition amounted to 1.86%.

With `CN1CCC(n2cnc(-c3ccc(F)cc3)c2-c2ccnc(Nc3ccccc3)n2)CC1`, the inhibition turned out to be 1.84%.

Regarding `COc1ccc(CNC(=O)c2ccc(-c3cc(-c4nnc(C)o4)ccc3C)cc2)cc1`, the inhibition was -5.34%.

Regarding `COc1cc(Nc2nccc(Nc3ccc4c(C)n[nH]c4c3)n2)cc(OC)c1OC`, the inhibition stood at 10.8%.

With `CN1CCC(n2cnc(-c3ccc(F)cc3)c2-c2ccnc(N)n2)CC1`, the inhibition was determined as 5.49%.

`COc1ccc2c(-c3ccnc(Nc4cccc(OC(F)(F)F)c4)n3)cnn2n1`: the inhibition was determined as 7.04%.

The test system is the same in a further test. To be noted: at 1 µM.
Consider `CCn1cc(-c2ccnc3[nH]ccc23)c(-c2cccc(NC(=O)Nc3ccc(OCc4ccccc4)cc3)c2)n1`, for which the inhibition was -0.05%.

For `Cc1cccc(Nc2ncc(-c3ccccc3)o2)c1`, the inhibition was -0.48%.

`Nc1nc(-c2ccc(F)cc2)c(-c2ccc3ncccc3n2)s1`: the inhibition came out at 5.04%.

Consider `FC(F)(F)c1cccc(-c2nn3ncccc3c2-c2ccnc(Nc3ccc4c(c3)OCCO4)n2)c1`, for which the inhibition stood at 1.8%.

Turning to `CNC(=O)c1cncc(/C=C/c2ccccc2Cl)c1`, the inhibition is 3.85%.

Turning to `O=C(O[C@H]1CN[C@H](C#Cc2cc3ncnc(Nc4ccc(Cc5ccccc5)cc4)c3s2)C1)N1CCOCC1`, the inhibition was 1.8%.

For the compound `COc1ccc(-c2nn3ncccc3c2-c2ccnc(Nc3ccc4c(c3)OCCO4)n2)cc1`, the inhibition was determined as 0.8%.

For the compound `CCNC(=O)O[C@H]1CN[C@H](C#Cc2cc3ncnc(Nc4ccc(OCc5cccc(F)c5)c(Cl)c4)c3s2)C1`, the inhibition was found to be 3.63%.

Take `COc1ccc(-c2oc3ncnc(N)c3c2-c2ccc(NC(=O)Nc3cc(C(F)(F)F)ccc3F)cc2)cc1`: the inhibition worked out at 5.19%.

Take `CCn1c(-c2nonc2N)nc2cnc(Oc3cccc(NC(=O)c4ccc(N(C)C)cc4)c3)cc21`: the inhibition was -1.44%.

`CCn1c(-c2nonc2N)nc2c(C#CC(C)(C)O)nc(OC[C@H](N)c3ccccc3)cc21`: the inhibition stood at 10%.

As to `Fc1ccc(-c2nn3ncccc3c2-c2ccnc(Nc3ccc4c(c3)OCCO4)n2)cc1`, the inhibition turned out to be 4.13%.

For `COc1cccc(-c2c[nH]c3c(N/N=C/c4ccncc4)ncnc23)c1`, the inhibition was 38.7%.

As to `O=C(Nc1n[nH]c2cc(-c3ccc(F)cc3)ccc12)C1CC1`, the inhibition is 5.66%.

As for `Clc1ccc(-c2nn3ncccc3c2-c2ccnc(Nc3ccccc3)n2)cc1`, the inhibition is -1.04%.

Consider `c1ccc(COc2ccc(Nc3ncnc4ccc(-c5ccco5)cc34)cc2)cc1`, for which the inhibition is -0.29%.

As for `N#Cc1c(NC(=O)c2ccc(F)cc2)sc2c1CCCC2`, the inhibition is 2.78%.

Consider `COc1cc(/C=N/Nc2ncnc3[nH]ncc23)ccc1O`, for which the inhibition turned out to be 12.9%.

Turning to `Nc1nc(-c2cccc(Cl)c2)c(-c2ccc3ncccc3n2)s1`, the inhibition turned out to be 8.71%.

Take `COc1cc2ncn(-c3cc(OCc4ccccc4C(F)(F)F)c(C(=O)N(C)C)s3)c2cc1OC`: the inhibition worked out at 3.99%.

In the case of `COC(=O)Nc1nc2ccc(S(=O)(=O)c3ccc(NC(=O)Nc4cc(C(F)(F)F)ccc4F)cc3)cc2[nH]1`, the inhibition stood at 5.14%.

Regarding `COc1ccc(-c2cc3c(N)ncnc3o2)cc1`, the inhibition amounted to 0.89%.

In the case of `COc1cc(N2CCN(C(C)C)CC2)ccc1Nc1nc(Nc2ccc(F)cc2C(N)=O)c2cc[nH]c2n1`, the inhibition amounted to 2.56%.

Regarding `CC1=C(C(=O)Nc2cc(Cl)c3[nH]ncc3c2)C(c2ccc(C(F)(F)F)cc2)CC(=O)N1` (stereo unspecified), the inhibition is 6.4%.

For `CC(=O)NCc1cccc(C#Cc2cncnc2Nc2ccc(OCc3cccc(F)c3)c(Cl)c2)c1`, the inhibition was -2.37%.

In the case of `CCn1c(-c2nonc2N)nc2c(C#CC(C)(C)O)ncc(OC3CCNCC3)c21`, the inhibition worked out at 6.05%.

Turning to `NS(=O)(=O)c1ccc(Nc2ncc(-c3ccccc3)o2)cc1`, the inhibition stood at 2.25%.

Turning to `CCCN(CCS(C)(=O)=O)Cc1ccc(-c2ccc3ncnc(Nc4ccc(OCc5cccc(F)c5)c(Cl)c4)c3c2)o1`, the inhibition was 4.14%.

With `CN1CCC(n2cnc(-c3ccc(F)cc3)c2-c2ccnc(Nc3ccccc3)n2)CC1`, the inhibition came out at 2.39%.

For `COc1ccc(CNC(=O)c2ccc(-c3cc(-c4nnc(C)o4)ccc3C)cc2)cc1`, the inhibition came to 4.89%.

Turning to `COc1cc(Nc2nccc(Nc3ccc4c(C)n[nH]c4c3)n2)cc(OC)c1OC`, the inhibition was determined as 58.7%.

On to `CN1CCC(n2cnc(-c3ccc(F)cc3)c2-c2ccnc(N)n2)CC1`, for which the inhibition is 7.78%.

Turning to `COc1ccc2c(-c3ccnc(Nc4cccc(OC(F)(F)F)c4)n3)cnn2n1`, the inhibition was found to be 6.99%.
